Compounds with a hit are over-represented: about 9.4% of the library has one in this group of screens.
SARS PLpro yeast: qHTS of Yeast-based Assay for SARS-CoV PLP; Potency, µM (titrated, usually from 32.9 µM), inactives show top-dose activity, positive = growth rescue, most hits filed as activators; actives 0.19% (n = 330,000); S. cerevisiae expressing SARS-CoV PLpro, growth rescue; calls by dose curve; further: 0% is about no effect; nearly all actives have a fitted effect of over 55% in size
AMA1-RON2 inh: qHTS for Inhibitors of AMA1-RON; Towards Development of Antimalarial Drug Lead: Primary Screen; Potency, µM (titrated, usually from 58.2 µM), for the others: top-dose activity change, negative = inhibition, hits mostly inhibitors; AID 720542, 2013; actives 0.2% (n = 360,000); AlphaScreen AMA1-biotinylated RON2 peptide binding;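 further: 0% = vehicle wells and -100% = peptide control; nearly all actives have a fitted effect of over 45% in size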
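AMA1 (3D7) with his tag at 25 nM final met compounds first, then biotinylated RON2 peptide at 25 nM; detection used donor plus acceptor beads, 10 µg/mL apiece, read by AlphaScreen after 30 min at room temperature.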
Pf growth 48h: Primary qHTS for delayed death inhibitors of the malarial parasite plastid, 48 hour incubation. P. falciparum luciferase growth in erythrocytes, 48 h. Potency, µM (titrated, usually from 28.7 µM), inactives show at the top dose activity change, negative = inhibition, hits mostly inhibitors. actives 5.9% (n = 310,000); further: on the % scale 0 is the no-effect control and ±100 the full control effect
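Growth was read as firefly luciferase luminescence after a 48 h, 37 C, 5% CO2 exposure of compounds to reporter-bearing P. falciparum cultures (0.1% parasitemia, 2% hematocrit final) in Albumax-supplemented RPMI 1640.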
Pf growth 96h: Primary qHTS for delayed death inhibitors of the malarial parasite plastid, 96 hour incubation; P. falciparum luciferase reporter growth, 96 h; actives 6.9% (n = 320,000); Potency, µM (titrated, usually from 28.7 µM), without a hit: top-dose activity change, negative = inhibition, hits mostly inhibitors; further: on the % scale 0 is the no-effect control and ±100 the full control effect
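Readout is luminescence from an integrated firefly luciferase in P. falciparum. Red cells, 2% hematocrit and 0.05% parasitemia final, were cultured with compound through two parasite generations (96 hours) at 37 C, 5% CO2.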
* hit, by the source's call; ? = inconclusive; nt = no result shown; [ ] = remark or other dose. Unless noted, the call rests on the fitted dose curve; in most records, active means well fitted curve in the direction sought with a large enough effect; inconclusive means small, poorly fitted or top-dose-only effect, or another doubt; inactive means no such curve, though single readings can be large; an effect the other way counts as inactive or inconclusive. Potency means the concentration at half of the fitted maximal effect.

SMILES	SARS PLpro yeast	AMA1-RON2 inh	Pf growth 48h	Pf growth 96h
OC(C#CCN1CCCC1)(c1ccccc1)c1cccnc1 (centres undefined)	2%	0%	?	?
CCOc1ccccc1NS(=O)(=O)c1ccc(Br)s1	nt	-1%	-10%	-29%
CCCOc1ccc(/C(O)=C2/C(=O)C(=O)N(CCCn3ccnc3)C2c2cccs2)cc1 (centres undefined)	29%	0%	17%	16%
CCn1cc(C(=O)O)c(=O)c2cc(F)c(N3CCN(C(=S)NC(=O)c4ccccc4F)CC3)cc21	0%	45%	4.1µM*	6.6µM*
O=c1c2c3c(sc2n2cnnc2n1-c1ccccc1)N(Cc1ccccc1)CCC3	-2%	-19%	?	4.1µM*
O=C1C2CCCN2c2ccc(S(=O)(=O)N3CCOCC3)cc2N1Cc1ccccc1F (centres undefined)	5%	-3%	?	12µM*
O=C(N/N=C/c1ccc(OC(=O)c2cccs2)cc1)c1cccc(F)c1	-6%	5%	58%	31%
c1cc2c3c(cccc3c1)C(N1CCCCC1)=N2	1%	1%	?	12µM*
CS(=O)(=O)c1nc(S(=O)(=O)c2ccc(Cl)cc2)c(N2CCC(O)CC2)s1	1%	-11%	-9%	13%
CN1CCN(c2sc(S(C)(=O)=O)nc2S(=O)(=O)c2ccc(Cl)cc2)CC1	5%	-10%	?	12µM*
CCOc1ccc(/C=C(\C#N)C(=O)Nc2cccnc2)cc1	5%	0%	-2%	31%
COc1cccc(S(=O)(=O)c2nc(C)c3c(n2)CCC3)c1	1%	-6%	-17%	2%
COc1cccc(NC(=O)C2C3C=CC4(O3)C2C(=O)N(CCN2CCCCC2)C4C(=O)NC2CCCCC2C)c1 (centres undefined)	2%	-11%	-10%	?
O=C(C1CCCN(Cc2cc(Br)ccc2O)C1)N1CCCCC1 (centres undefined)	-3%	20%	8.3µM*	?
Cc1ccc(-c2csc3ncnc(N4CCN(S(=O)(=O)c5ccc(C#N)cc5)CC4)c23)cc1	nt	-6%	nt	nt
CCn1cc(C(=O)NN)c(=O)c2cc(F)c(N3CCOCC3)cc21	-3%	0%	?	12µM*
O=C(Nc1cccc(F)c1)N1CC=C(c2ccc(Cl)cc2)CC1	-16%	-15%	nt	5.9µM*
CCOC(=O)c1c(N)sc2c1CCC1C(=O)N(C3CCCCC3)C(=O)C21 (centres undefined)	-13%	-19%	13µM*	15µM*
O=c1c2c3nc4ccccc4nc3n(/N=C/c3ccccn3)c2ncn1-c1ccccc1	1%	87%	?	-74%
CCn1cc(C(=O)O)c(=O)c2cc(F)c(N3CCNCC3)cc21	-2%	nt	?	1.6µM*
Brc1ccccc1-c1nnc(CSc2nncn2-c2ccccc2)o1	7%	12%	-10%	?
Cc1cccc(N2CCN(C(=O)CS(=O)(=O)Cc3nc(-c4ccccc4F)oc3C)CC2C)c1 (centres undefined)	-3%	-9%	?	51%
COc1ccccc1N1CCN(CC(=O)Nc2ccc(S(=O)(=O)N3CCCCCC3)cc2)CC1	0%	-2%	?	?
COc1ccc2c(c1OC)c(=O)n1c3ccc(OC(C)C(=O)NCCCN4CCOCC4)cc3c3ccnc2c31 (centres undefined)	-7%	-5%	3.7µM*	4.1µM*
OC(CC#CCN1CCCCCC1)(c1ccccc1)C1CCCC1 (centres undefined)	2%	-6%	?	2.9µM*
SMILES	SARS PLpro yeast	AMA1-RON2 inh	Pf growth 48h	Pf growth 96h
N#Cc1c(N2CCN(c3ccc(F)cc3)CC2)nc(N)c2c(N)nc3c(c12)CC(=O)N3C1CC1	-1%	51%	0.93µM*	2.6µM*
C=CCn1cnc2c(c1=O)c1nc3ccccc3nc1n2/N=C/c1ccccn1	?	-3%	-4%	1.9µM*
CCc1ccc2c(c1)NC(=O)C2(C)Cc1ccc(F)cc1 (centres undefined)	nt	0%	nt	nt
O=C(Cc1ccccc1)NCC(=O)N/N=C/c1ccc(C(=O)O)cc1	1%	1%	1%	-12%
O=C(c1cc(-c2ccccc2Cl)nc2ccccc12)N1CCN(c2ccccc2O)CC1	7%	-11%	9.3µM*	4.1µM*
CCOC(=O)CSc1nc2ccc(NC(=O)CSc3nnnn3Cc3ccccc3)cc2s1	24%	-4%	-24%	3%
CNCCc1ccc(O)c(O)c1	nt	7.1µM*	nt	nt
Cc1ccc(-c2csc3ncnc(N4CCN(S(=O)(=O)c5cccs5)CC4)c23)cc1	-8%	6%	6.6µM*	?
C=CCNc1oc(-c2ccc(OC)cc2)nc1C#N	-2%	-1%	45%	18%
Cc1cnc(C(=O)N2CCc3c([nH]c4ccccc34)C2c2ccc(F)cc2)cn1 (centres undefined)	-2%	-28%	5.2µM*	?
Cc1ccc(S(=O)(=O)N2CCC(C(=O)NC3CCCC3)CC2)cc1Cl	-4%	-1%	?	1.3µM*
CCOC(=O)c1cnn2c(N)c(C#N)nnc12	1%	20%	15%	?
Cc1ccc(C(=O)NCCCNC(=O)c2ccccc2C)cn1	3%	13%	9%	?
CC(C)(C)NC(=O)Cn1c(=O)oc2cc(S(=O)(=O)N3CCc4ccccc43)ccc21	2%	11%	nt	1.5µM*
Cc1cc(C)c(S(=O)(=O)Cc2ccccc2)c(OC(C)C)n1	-3%	0%	?	10µM*
CCN(CC)P(=O)(Nc1ccc([N+](=O)[O-])cc1)c1c(C)nn(CCC#N)c1NC(=O)c1ccc(Cl)cc1Cl (centres undefined)	3%	4%	7.4µM*	7.4µM*
CCOC(=O)Cn1cc(C(=O)c2ccccc2F)c2ccccc21	-7%	-17%	74%	53%
COc1cc(NC(=O)CSc2nnnn2Cc2ccccc2)cc(OC)c1	1%	0%	11%	-8%
Cc1ccc(CNC(=O)c2ccc(N3CCC4(CC3)CC(c3ccccc3)=NO4)c(NC(=O)c3ccc(Br)cc3)c2)cc1	2%	-3%	?	?
CC(C)C(=O)Nc1cc2c(cc1C(=O)c1ccccc1)OCCO2	2%	0%	?	1.3µM*
N#CC1=C(N)Oc2c(ccc3cccnc23)C1c1ccccc1 (centres undefined)	0%	64%	13µM*	?
Fc1ccc(Cn2nnnc2C(c2ccc(Cl)cc2)N2CC=C(c3ccc(F)cc3)CC2)cc1 (centres undefined)	-25%	-8%	12µM*	46%
CC[N+](CC)(CC)CCCOC(=O)C(O)(c1ccccc1)C1CCCCC1 (centres undefined)	-3%	-8%	2.9µM*	nt
O=C1CN(C(=O)CSc2nnnn2-c2ccc(Cl)cc2)c2ccccc2N1	-1%	17%	4.7µM*	54%
Cc1nc2ccc(NC(=O)N3CCCCC3)cc2s1	-6%	3%	31%	nt
COc1ccc(/C=N/NC(=O)CCCCCNC(=O)c2ccccc2)cc1	-23%	11%	-4%	39%
CCCNC(=O)c1ccc(N2CCC3(CC2)CC(c2cccc(Br)c2)=NO3)c(NC(=O)c2ccc(Br)cc2)c1	0%	3%	?	?
N#Cc1ccc(-c2nc3ccc(Br)cn3c2Cc2ccccc2C(F)(F)F)cc1	nt	10%	nt	nt

Screens deposited in PubChem by National Center for Advancing Translational Sciences (NCATS).
